Experimental data from PubChem BioAssay.
Measured potencies and affinities stand elsewhere. Calls of active or inactive are those of the source. The rule behind the calls is not given here.

biological target: Plasmodium falciparum protein kinase 6 (PK6, PF3D7_1337100) (UniProt Q8IDW1); assay: PfPK6 kinase inhibitors, biochemical, TCAMS library (AID 1159586); settings: recombinant PfPK6, Kinase-Glo ATP depletion luminescence
Sequence (Q8IDW1 1-305): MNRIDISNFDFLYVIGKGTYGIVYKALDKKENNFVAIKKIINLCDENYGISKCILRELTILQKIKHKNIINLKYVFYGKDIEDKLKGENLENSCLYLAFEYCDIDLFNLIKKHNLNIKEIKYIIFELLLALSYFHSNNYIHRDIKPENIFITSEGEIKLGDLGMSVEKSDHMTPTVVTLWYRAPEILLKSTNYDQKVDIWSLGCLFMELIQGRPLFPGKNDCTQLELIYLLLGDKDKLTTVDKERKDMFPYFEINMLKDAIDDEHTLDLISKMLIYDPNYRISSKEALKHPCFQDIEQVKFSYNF

| Structure (SMILES) | outcome |
| --- | --- |
| COc1ccc2nccc([C@@H](O)CN3CCC(NCc4cc5ccccc5o4)CC3)c2c1 | inactive |
| Oc1ccc(-c2cncc(NCc3ccc(F)c(F)c3)c2)cc1 | inactive |
| Cc1cc(C(=O)Nc2ccc3c(ccn3C3CCCN(Cc4ccc(C(F)(F)F)cc4F)CC3)c2)no1 (stereo unspecified) | inactive |
| O=C(Nc1nc(-c2ccccn2)cs1)c1ccc(S(=O)(=O)N2CCc3ccccc32)cc1 | inactive |
| Cc1cc(NC2CCCC2)nc(Nc2ccccc2F)n1 | inactive |
| COc1ccc2nccc([C@@H](O)CN3CCC(NCCOc4cc(F)cc(F)c4)CC3)c2c1 | inactive |
| CN1CCCN(Cc2cccc(-c3cccc(NS(=O)(=O)c4cccc5cccnc45)c3)c2)CC1 | inactive |
| Cc1nc(-c2cccc(Nc3nccc(NCC(O)c4ccccc4C)n3)c2)cs1 (stereo unspecified) | inactive |
| N#Cc1cccc(Nc2nccc(NCC(O)c3ccccc3C(F)(F)F)n2)c1 (stereo unspecified) | inactive |
| CCCCNCc1ccc(-c2nc(CN(Cc3ccc(Cl)c(Cl)c3)C(=O)CN(C)C)cs2)cc1 | inactive |
| COc1cc2nc(NCC3CCN(c4nc(N)c5cc(OC)c(OC)cc5n4)CC3)nc(N)c2cc1OC | inactive |
| CN1CCC(NCc2ccc(-c3ccc(S(=O)(=O)NCc4ccccc4)c(F)c3)cc2)CC1 | inactive |
| O=C(Nc1cccc(-c2csc(-c3ccccc3)n2)c1)c1cccs1 | inactive |
| CC(C)(C)Nc1cc(C2CC2)nc(-c2ccccn2)n1 | inactive |
| CCOc1ccc(C=CC(=O)Nc2ccc3nc(N4CCOCC4)cc(C)c3c2)cc1OC | inactive |
| COC(=O)c1cccc(OCCNC2CCN(C[C@H](O)c3ccnc4ccc(OC)cc34)CC2)c1 | inactive |
